# Laboratory results from PubChem BioAssay AID1347416 (National Center for Advancing Translational Sciences (NCATS), 2020).
# Hit rate of the full screen: of about 4,100 compounds, about 1,600 (39%) were called active. Inconclusive results (about 25%) are left out. The call rests on the fitted dose curve; in most records, active means well fitted inhibition curve with a large enough effect; inconclusive means small, poorly fitted or top-dose-only effect; inactive means no such curve, though single readings can be large or run the other way. This is one part of the list. Where a call stands in place of a potency, no number is given.
# Assay: qHTS Validation assay for Inhibitors of Plasmodium falciparum Dd2 growth in vitro; further: nearly all actives have a fitted effect of over 70% in size
# Settings: P. falciparum Dd2 in RBCs, SYBR Green growth, 72 h; series mostly up to 28.7 µM
# From the text: Malaria, a parasitic disease spread to humans through the bite of a Plasmodium infected Anopheles mosquito, continues to be a global health burden affecting millions of people, with an estimated 228 million cases and 405,000 deaths in 2018. Concerns about safety and limitations of current antimalarial treatments strongly emphasize the need to develop new therapeutic options. The scarce number of chemotypes and validated drug targets with efficacy against the liver stage, have hindered development of new antimalarials. To address this, a chemoprophylactic drug discovery effort was conducted through a combined phenotypic high-throughput asexual blood stage and liver stage screen, providing a robust foundation to identify liver-stage active lead chemotypes. Compounds were initially screened against Plasmodium falciparum Dd2 strain parasites using a in vitro SYBRGreen-1 based 72 hr proliferation assay to identify novel chemotypes to advance to liver stage assays. NIH/NCATS Early Translation Branch Assay Submitter (PI): Anton Simeonov Ph.D.
# […] Assay Protocol: PROTOCOL TABLE (as described by Inglese et al., 2007) SEQUENCE No. (e.g., 1, 2, 3, etc.); PARAMETER (e.g., Cells, Incubation, Reagent, etc.); VALUE; DESCRIPTION SEQUENCE, Parameter, Description 1; Reagent; 3 uL complete malaria growth medium, 1536 TC treated Black clear bottom plate 2; Controls; 23 nL positive control artesunate (300 nM final) to column 1; Neutral control DMSO to columns 2-4 3; Compound; 23 nL of compounds in dose response concentration (29 uM to 0.5 nM final) 4; Reagent; 5 uL malaria infected red blood cells (2.5% hematocrit final, 0.3% parasitemia 5; Time; 72 hours at 37C (5% O2, 5% CO2, 90% N2; 95% Rh) 6; Reagent; 2 uL lysis buffer/SYBRGreen-1, 25 sec shake immediately following dispense 7; Time; ~16 hours at 37C (5% O2, 5% CO2, 90% N2; 95% Rh) 8; Detector; EnVision (PerkinElmer) bottom read at 485/14nm excitation and 535/25 nm emission NOTES (numbers refer to sequence above): 1; Complete Malaria Growth Media: 1X RPMI-1640 w/L-glutamine, 5.5g/L Albumax II, 367 uM Hypoxanthine, 25 mM HEPES, 0.25% Sodium Bicarbonate, 35 uM Gentamicin sulfate 2; Controls were added using the Kalypsis Pintool (Wako USA) equipped with 1536 pinhead 3; Compounds were added in a 7-point, titration with a high final concentration of 29 uM by Pintool from seven inter-plate titrations of library plates and two DMSO control plates at the beginning and end (see Yasgar et al., 2008). 4; Red blood cells infected with Plasmodium falciparum Dd2 parasites were used. 6; Lysis buffer: 20 mM Tris-HCl, 10 mM EDTA, 0.16% Saponin, 1.6% Triton-X, 10X SYBR Green. REFERENCE: Inglese J, Shamu CE, Guy RK. 2007. Reporting data from high-throughput screening of small-molecule libraries. Nat Chem Biol. doi:10.1038/nchembio0807-438 Yasgar A, Shinn P, Jadhav A, Auld D, Michael S, Zheng W, Austin CP, Inglese J, Simeonov A. 2008. Compound Management for Quantitative High-Throughput Screening. J Lab Autom 13:79-89. doi:10.1016/j.jala.2007.12.004
# Potency means the concentration at half of the fitted maximal effect.
row,SMILES,Potency
1,Cc1ccccc1NC(=O)c1cc2c(-c3ccccc3)nn(-c3ccccc3)c2s1,11.9 µM (active)
2,CCc1cccc2sc(N3CCN(C(=O)c4ccc([N+](=O)[O-])o4)CC3)nc12,1.06 µM (active)
3,CCN(Cc1ccccc1)Cc1c(O)ccc2oc(C)c(C(=O)Nc3ccccc3C)c12,4.73 µM (active)
4,CCOC(=O)c1c(CN(C)C)oc2cc(CN(C)C)c(O)c(CSc3ccccc3)c12,0.596 µM (active)
5,Cc1cccnc1Nc1nc(-c2ccccn2)cs1,0.473 µM (active)
6,COc1ccc(CCn2c(=N)c(C(=O)NCCN3CCOCC3)cc3c(=O)n4cccc(C)c4nc32)cc1OC,13.3 µM (active)
7,CCN1CCN(Cc2ccc(NC(=O)c3cc(NC(=O)c4cncc(-c5ccc(C#N)cc5)c4)cc(OC)c3)cc2C(F)(F)F)CC1,0.596 µM (active)
8,CN(C)c1ccnc(Nc2ccc(O)cc2)c1C#N,inactive
9,CC(C)CNC(=O)c1nc(-c2ccc(Cl)cc2)c2cnccn12,8.63 µM (active)
10,Cc1cccc(CN2CCN(C(=O)CCl)CC2)c1,13.3 µM (active)
11,COc1ccc(-c2cc3c(=O)n(CCNC(=O)c4ccc(OC)c(OC)c4)ccn3n2)cc1,inactive
12,CC(C(=O)N1CCCN(c2cc(-c3ccc(Cl)cc3)[nH]n2)CC1)c1ccccc1 (configuration not stated),inactive
13,CC(C(=O)N1CCCC1)N1CCN(S(=O)(=O)c2ccc(C(C)(C)C)cc2)CC1 (configuration not stated),3.35 µM (active)
14,O=C(CCSc1nc(-c2ccco2)cc(C(F)(F)F)n1)Nc1cccc(O)c1,inactive
15,Nc1nc(N)c2c(ccc3nccc32)[nH]1,inactive
16,CC(=O)Oc1ccc2ccccc2c1C(NC(=O)C(C)C)c1cccc([N+](=O)[O-])c1 (configuration not stated),16.8 µM (active)
17,CCc1nnc(NC(=O)c2cc(Cl)ccn2)s1,inactive
18,CCOC(=O)C1=C(O)/C(=C/c2cc(C)n(-c3ccccc3)c2C)N=C1C,inactive
19,COc1nc2ccccc2nc1CCC(=O)N[C@H]1COC[C@H]1Cc1cc(C)no1,inactive
20,COc1cccc(OC)c1C(=O)NC(=S)Nc1ccc2c(c1)C(=O)N(C)C2=O,0.944 µM (active)
21,COc1ccc(N2C(N)=NC(N)=NC23CCCC3)cc1,inactive
22,CN1c2cc(C(=O)NCc3nc4ccccc4n3C)ccc2C(=O)N2CCCCCC21 (configuration not stated),inactive
23,CCc1cc(=O)n(CC(=O)Nc2ccccc2OC)c(-c2ccccc2)n1,inactive
24,COc1ccc(C2=C(C(C)=O)Sc3nnc(-c4ccc(Cl)cc4)n3N2C(C)=O)cc1OC,3.76 µM (active)
25,COc1cc(F)ccc1-c1nc(-c2c(C)noc2C)cc2[nH]c(C)cc12,inactive

row,SMILES,Potency
1,CCOc1ccccc1NC(=O)N1CCC([C@@H]2[C@H](OC)C(=O)N2C(C)C)CC1,inactive
2,O=C1CC2(CCN([S+](=O)([O-])c3cccc(C(F)(F)F)c3)CC2)Oc2ccccc2N1c1ccccc1,6.68 µM (active)
3,CC(C)(C)c1ccc(C(=O)Nc2ccc(-c3nc4cc(Cl)ccc4o3)cc2)cc1,inactive
4,Cc1cc(O)c(-c2cc(C(=O)Nc3ccc(S(=O)(=O)N4CCOCC4)cc3)[nH]n2)cc1C,1.68 µM (active)
5,Cc1ccc(C)c(CN2C(=O)c3ccccc3S(=O)(=O)c3ccc(C(=O)N4CCCCCC4)cc32)c1,inactive
6,CNCC(=O)N1CCC2(CC1)CN(CCOc1ccccc1)C(=O)O2,inactive
7,CN1CCN(c2cc(=O)c3ccnc(-c4cn[nH]c4)c3o2)CC1,inactive
8,CC(C)(C)c1ccc(C(=O)N2CCC3(C2)NC(=O)N(Cc2ccc(Cl)cc2)C3=O)cc1 (configuration not stated),inactive
9,CC(C)CCN1CCn2c(nn(-c3ccc([N+](=O)[O-])cc3)c2=O)C1,17.2 µM (active)
10,Cc1ccc(-c2nn(-c3ccccc3)cc2CSC(=N)N)cc1,inactive
11,CC(=O)Oc1c(-c2ccc(NC(=O)CC(C)C)cc2)c(-c2ccc(F)cc2)nn1-c1ccc(F)cc1,13.3 µM (active)
12,Cc1cccc(OCCc2noc(C3CCN(C(=O)c4n[nH]c(=O)c5ccccc45)C3)n2)c1 (configuration not stated),inactive
13,COc1cccc(CN2CCc3c(cc(C(=O)NCc4ccccn4)n3C)C2)c1,15 µM (active)
14,COc1ccccc1C(=O)N1CC(CNC(=O)C2CC2)C2(C1)CN(c1ccccc1)C2 (configuration not stated),inactive
15,CCCc1nn2c(=O)cc(COC(=O)c3cccc(NC(=O)COc4ccccc4C)c3)nc2s1,13.3 µM (active)
16,Cc1ccc(NC2=C(c3ccc(C(F)(F)F)cc3)C(=O)c3ccccc32)cc1F,1.88 µM (active)
17,COc1ccc(N2CCN(C(c3cc4ccc(C)cc4[nH]c3=O)c3nnnn3C3CCCC3)CC2)cc1 (configuration not stated),6.68 µM (active)
18,COc1ccccc1NC(=O)CN1CCN(C2c3ccccc3-c3ccccc32)CC1,15 µM (active)
19,Cc1ccc(-c2csc3nc[nH]c(=O)c23)c(C)c1,inactive
20,COc1ccc(C2c3ccc4ccccc4c3Oc3ncn(CCCN(C)C)c(=N)c32)cc1 (configuration not stated),2.99 µM (active)
21,COc1cc(O)c(C(CCN2CCOCC2)c2ccc3c(c2)OCO3)c(OC)c1 (configuration not stated),4.22 µM (active)
22,OC(Cc1ccncc1)(c1ccccc1)c1ccccc1,inactive
23,COc1ccccc1CCNC(=O)c1cccn1-c1nnc(N2CCCCC2)s1,inactive
24,O=C(NC1CCN(c2cc(-c3cccs3)[nH]n2)C1)c1cccs1 (configuration not stated),inactive
25,Cc1ccc(O)c([C@H](CCN(C(C)C)C(C)C)c2ccccc2)c1,4.22 µM (active)

row,SMILES,Potency
1,O=C1CC(c2ccccc2)N(Cc2ccncc2)CCCN(S(=O)(=O)c2cccc(F)c2)CCN1 (configuration not stated),4.73 µM (active)
2,O=C(c1ccc2nc[nH]c2c1)N1CCCC2(C1)Nc1cccnc1NC2=NC1CCCC1 (configuration not stated),inactive
3,Cc1nn(-c2ccccc2)c2c1C(c1cccnc1)N1C=C(S(=O)(=O)N3CCCCC3)C=CC1=N2 (configuration not stated),15 µM (active)
4,O=C(O)/C=C/c1cccc(NC(=O)c2ccc(Cl)cc2)c1,inactive
5,Brc1ccc(-c2ccnc3nc(-c4cccs4)nn23)s1,inactive
6,Cc1nn(C)c(C)c1CCC(=O)N1CCC(Cc2noc(-c3ccc(F)cc3)n2)C1 (configuration not stated),inactive
7,CCc1noc(-c2cccn3c(CNC(=O)COc4ccc(F)cc4)nnc23)n1,inactive
8,O=C(Nc1ccc(Cl)cc1)Nc1nc(-c2ccccc2O)cs1,6.68 µM (active)
9,COc1ccc(C(=O)N2CCC(Cc3nc(-c4cccnc4)n[nH]3)C2)cc1F (configuration not stated),inactive
10,CCOc1ccccc1C(=O)N1CCN(C(=O)c2nnn3c2COC(c2ccccc2)C3)CC1 (configuration not stated),16.8 µM (active)
11,CCCN1C(CC(C)C)=NS(=O)(=O)c2cc(NC(=O)c3ccco3)ccc21,7.5 µM (active)
12,CC1(CCCCN2CCOCC2)COc2ccc(C(=O)Nc3ccc4[nH]ccc4c3)cc2N1 (configuration not stated),inactive
13,Cn1cccc1CN1CCC(N2CC(OCC3CC3)C23CCCCC3)CC1 (configuration not stated),7.5 µM (active)
14,CCNC(=S)N/N=C/c1sc(N2CCCCC2)nc1-c1cccs1,0.668 µM (active)
15,Cc1[nH]cnc1CSCCn1ccnc1-c1nccn1C,inactive
16,CCn1cc(CN2CCCC(c3nc(C(C)C)no3)CCNC(=O)CC2)cn1 (configuration not stated),inactive
17,CCn1cc(CN2CCCC(COc3ccccc3C(=O)N3CCCC3)C2)c2ccccc21 (configuration not stated),8.41 µM (active)
18,COCC1CN(C)CC12CCN(C(=O)CC1=CCCCC1)CC2 (configuration not stated),inactive
19,CCc1noc(-c2cn(C3CCCN(C(=O)c4ccc5c(c4)OCO5)C3)nn2)n1 (configuration not stated),inactive
20,O=C1NCc2ccccc2CC12CCN(Cc1ccccc1F)CC2,inactive
21,CC1CCCCN1S(=O)(=O)c1ccc(C(=O)Nc2ccccc2-c2nc3ccccc3[nH]2)cc1 (configuration not stated),7.5 µM (active)
22,COc1cccc(CN(C)C2CCc3ccccc32)c1 (configuration not stated),inactive
23,O=C(O)C[C@@H]1CCN(C(=O)C2CCCCC2)C[C@@H]1CCN1CCOCC1,inactive
24,COc1cccc(C2=C(C(C)=O)Sc3nnc(C4CCCCC4)n3N2C(C)=O)c1,4.73 µM (active)
25,Cc1ccc(CCNC(=O)C2CCN(C(=O)c3cc4c(=O)[nH]c(C)cn4n3)CC2)cc1,inactive

row,SMILES,Potency
1,Cc1ccc(Cl)cc1NC(=O)c1nnn(Cc2ccccc2)c1N,inactive
2,CC(C)Cc1cc(CNc2nccc(-c3cc(C(=O)O)ccn3)n2)no1,inactive
3,CCN(CC)C(=O)c1sc(NC(=O)C(C)Sc2nc(-c3ccccc3)cc(C(F)(F)F)n2)c(C(=O)OC)c1C (configuration not stated),0.596 µM (active)
4,Cc1ccc2oc(=O)n(CCOc3ccccc3C)c2c1,4.73 µM (active)
5,CC(C)c1ccc(CC(=O)N2CCCc3ncc(C(=O)NCCc4c[nH]c5ccccc45)cc32)cc1,15 µM (active)
6,Cc1nn2c(c1-c1ccccc1[S+](C)(=O)[O-])N(Cc1ccc(C(=O)O)s1)CCC2,7.69 µM (active)
7,O=C(Nc1ccccc1OCc1cc(=O)n2ccccc2n1)Nc1ccccc1C(F)(F)F,inactive
8,O=C(Cn1ccc2cc(S(=O)(=O)N3CCCCCC3)ccc21)NCCc1ccc(Cl)cc1,inactive
9,Cn1cc(-c2ccccc2Oc2ccccc2)c2nc(CN3CCOCC3)cn2c1=O,inactive
10,O=C(Cc1cccs1)NC1CCN(c2cc(C(F)(F)F)ncn2)CC1,inactive
11,CCN1CCN(C(=O)c2ccc3c(c2)N(Cc2ccc(Cl)cc2)C(=O)c2ccccc2S3=O)CC1 (configuration not stated),0.668 µM (active)
12,COc1cc(CN2CCC3(CC2)C(=O)NCN3Cc2ccc(Cl)cc2)ccc1F,inactive
13,COCC(=O)N[C@H]1C[C@@H](CO)N(Cc2cn[nH]c2-c2ccccc2)C1,inactive
14,Cc1ccccc1C(=O)N1CCC(c2nc3ccccc3s2)CC1,inactive
15,CCn1ncc(Cl)c1C(=O)Nc1ccncc1,inactive
16,CN(Cc1ccccc1)Cc1ccccc1OCC(O)CN1CCCCC1 (configuration not stated),1.5 µM (active)
17,CCn1cnnc1-c1nn(C)c2c1CN(C(=O)CC(C)C)CC2,inactive
18,COc1ncc(-c2cc3c(nc2OC)nc(CC2CC2)n3C)cn1,inactive
19,COc1cccc(CN2CCC3(C2)NC(=O)c2ccccc2CO3)c1 (configuration not stated),inactive
20,CCCc1noc(-c2ccn3c(CNC(=O)c4ccc(OC)cc4)nnc3c2)n1,inactive
21,CCN(CC)CCCNC(=O)C1CCN(S(=O)(=O)CC)CC1,inactive
22,CCCCn1c(N)c(N(CC(C)C)C(=O)c2cc(-c3ccc(OC)c(OC)c3)nc3ccccc23)c(=O)[nH]c1=O,11.9 µM (active)
